# Test results from publication PMC5515408, “Sequence-specific DNA binding by MYC/MAX to low-affinity non-E-box motifs”.
# Over roughly 5,000 sequences, “log2 normalized fluorescence” has its median near 0.089; the highest 2% begin near 0.81. The entries come from a sample that favours the highest values as a whole.
# Molecular target: MYC (p64);MAX (p21), in MYC:MAX (human;human, UniProt P01106-1;P61244-2 1-439;1-151, |)
# Experiment: protein-binding microarray (anti-MAX antibody); PBM: 15 mM Tris-HCl pH 7.5, 100 mM KCl, 0.075% NP40, 7.5 mM beta-mercaptoethanol, 375 ng/ul BSA, 8 ng/ul poly(dA-dT):(dA-dT), 550 ng complex, 60 min, room tempe; high values mean tight binding
# Details: protein: recombinant;recombinant; tags: 6xHis;6xHis; copies: 1;1; label: 3' end of printed strand (linker) attached to glass slide; dsDNA, one strand shown
# In short: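 A custom Agilent glass array held ~5000 unique 12-nt sequences in triplicate spots, made double-stranded by primer extension. His-tagged human MYC:MAX or MAX:MAX dimers (550 ng, produced in E. coli) were applied for 60 min at room temperature in Tris-KCl buffer, pH 7.5, with NP40, BSA and poly(dA-dT) competitor. Anti-MAX and secondary antibodies detected bound protein, with scanning at 543 nm, and binding is given as log2 normalized fluorescence.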
# Sequence of MYC (p64);MAX (p21), in MYC:MAX (P01106 16-454, chain 1 of 2): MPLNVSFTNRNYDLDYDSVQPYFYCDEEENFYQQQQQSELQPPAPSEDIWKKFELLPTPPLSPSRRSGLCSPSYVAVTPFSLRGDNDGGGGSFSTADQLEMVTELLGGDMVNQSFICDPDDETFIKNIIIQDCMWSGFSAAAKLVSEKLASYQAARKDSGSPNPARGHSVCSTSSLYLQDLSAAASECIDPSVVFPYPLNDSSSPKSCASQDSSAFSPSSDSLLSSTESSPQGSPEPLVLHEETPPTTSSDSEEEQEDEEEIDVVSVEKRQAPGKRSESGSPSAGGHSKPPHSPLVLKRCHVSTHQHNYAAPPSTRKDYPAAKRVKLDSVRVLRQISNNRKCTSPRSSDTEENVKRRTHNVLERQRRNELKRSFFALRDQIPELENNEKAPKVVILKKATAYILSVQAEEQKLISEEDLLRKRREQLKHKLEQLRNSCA
# Sequence of MYC (p64);MAX (p21), in MYC:MAX (P61244 other isoform, or with tags, fused parts or gaps |, chain 2 of 2): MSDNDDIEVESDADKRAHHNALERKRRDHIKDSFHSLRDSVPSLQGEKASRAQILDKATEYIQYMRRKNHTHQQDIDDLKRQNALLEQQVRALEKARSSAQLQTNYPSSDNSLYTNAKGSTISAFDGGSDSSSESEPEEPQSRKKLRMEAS
row,Sequence,binding signal
1,CCGGCTGACACGTGCAATTAATAGCTAAGATTACTATATCGACG,0.779 log2 normalized fluorescence
2,CCGGCTGAGTACCTGTATTAATAGCTAAGATTACTATATCGACG,0.076 log2 normalized fluorescence
3,CCGGCTGACACGTGTTTTTAATAGCTAAGATTACTATATCGACG,0.847 log2 normalized fluorescence
4,CCGGCTTACACGTGATATTAATAGCTAAGATTACTATATCGACG,0.75 log2 normalized fluorescence
5,CCGGCTGACATGTGGTTTTAATAGCTAAGATTACTATATCGACG,0.359 log2 normalized fluorescence
6,CCGGCTCACACGAGGTTTTAATAGCTAAGATTACTATATCGACG,0.866 log2 normalized fluorescence
7,CCGGCTGAACCGCGGTATTAATAGCTAAGATTACTATATCGACG,0.103 log2 normalized fluorescence
8,CCGGCTGACTACATGTATTAATAGCTAAGATTACTATATCGACG,0.419 log2 normalized fluorescence
9,CCGGCTGAGCCGCTGTATTAATAGCTAAGATTACTATATCGACG,0.0565 log2 normalized fluorescence
10,CCGGCAATCACGTGGTATTAATAGCTAAGATTACTATATCGACG,0.75 log2 normalized fluorescence
11,CCGGCTGGCACGTGGTATTAATAGCTAAGATTACTATATCGACG,0.809 log2 normalized fluorescence
12,CCGGCTCTCACGTGGTATTAATAGCTAAGATTACTATATCGACG,0.891 log2 normalized fluorescence
13,CCGGCTGACAACTGGTTTTAATAGCTAAGATTACTATATCGACG,0.195 log2 normalized fluorescence
14,CCGGCTGGCACGTGGTTTTAATAGCTAAGATTACTATATCGACG,0.67 log2 normalized fluorescence
15,CCGGCTCACACGATGTATTAATAGCTAAGATTACTATATCGACG,0.603 log2 normalized fluorescence
16,CCGGCTGACACTTTGTATTAATAGCTAAGATTACTATATCGACG,0.302 log2 normalized fluorescence
17,CCGGCTGAGGGAGAGTATTAATAGCTAAGATTACTATATCGACG,-0.0403 log2 normalized fluorescence
18,CCGGCTGAGGGTCGGTATTAATAGCTAAGATTACTATATCGACG,0.137 log2 normalized fluorescence
19,CCGGCTGACGACAGGTATTAATAGCTAAGATTACTATATCGACG,0.106 log2 normalized fluorescence
20,CCGGCTAATACGTGGTGTTAATAGCTAAGATTACTATATCGACG,0.417 log2 normalized fluorescence
21,CCGGCCGACACGCGGTATTAATAGCTAAGATTACTATATCGACG,0.697 log2 normalized fluorescence
22,CCGGCTGCCATGTGGTTTTAATAGCTAAGATTACTATATCGACG,0.633 log2 normalized fluorescence
23,CCGGCTGACGATCAGTATTAATAGCTAAGATTACTATATCGACG,-0.0317 log2 normalized fluorescence
24,CCGGCTGACGAGATGTATTAATAGCTAAGATTACTATATCGACG,0.0764 log2 normalized fluorescence
25,CCGGCAGACACGAGGTATTAATAGCTAAGATTACTATATCGACG,0.93 log2 normalized fluorescence
26,CCGGCTGACACGTGTGATTAATAGCTAAGATTACTATATCGACG,0.872 log2 normalized fluorescence
27,CCGGCTGAACGGACGTATTAATAGCTAAGATTACTATATCGACG,0.0519 log2 normalized fluorescence
28,CCGGCTGAAACAACGTATTAATAGCTAAGATTACTATATCGACG,0.159 log2 normalized fluorescence
29,CCGGCTGACAGTCGGTATTAATAGCTAAGATTACTATATCGACG,0.0326 log2 normalized fluorescence
30,CCGGCTGAGTACGGGTATTAATAGCTAAGATTACTATATCGACG,-0.0173 log2 normalized fluorescence
